In PubChem BioAssay AID1159580 (chemical genetic matrix, 2015):
Where “and” joins values, the source holds several entries; their conditions need not be identical. Equal values may be shown once. In all, about 5,500 compounds went through this assay and about 2,000 (36%) were called active. About 18% were inconclusive and are not listed. No stated cut-off is given here; in the data, active means normalized growth mostly below about 0.91 (no sharp cut-off); inconclusive means no clear call, values can overlap the other calls; inactive means mostly above about 0.92. Some of the results follow.

Test: chemical genetic growth profiling, strain panel (AID 1159580);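 further: tested at 20 µM; growth read once vehicle control cultures reached saturation at 30 °C; 1 = growth at the plate median or of vehicle wells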
Details: S. cerevisiae deletion strains, growth OD

Measured: normalized growth

COc1cc(OC)c2c(=O)c(OC)c(-c3ccc(OC)c(OC)c3)oc2c1
inactive: locus YAL021C, strain ccr4, stronger effect = lower value 1.01 | locus YAL026C, strain drs2, stronger effect = lower value 1.02 | locus YAL030W, strain snc1, stronger effect = lower value 1.02 | locus YBL061C, strain skt5, stronger effect = lower value 1 | locus YBR009C, strain hhf1, stronger effect = lower value 1.01 | locus YBR021W, strain FUR4, stronger effect = lower value 0.952 | locus YBR023C, strain chs3, stronger effect = lower value 1.01 | locus YBR171W, strain sec66, stronger effect = lower value 1.04 | locus YBR229C, strain ROT2, stronger effect = lower value 1 | locus YBR231C, strain swc5, stronger effect = lower value 1 | locus YBR279W, strain paf1, stronger effect = lower value 1.02 | locus YCL011C, strain gbp2, stronger effect = lower value 1.01 | locus YCL016C, strain dcc1, stronger effect = lower value 1.01 | locus YCL029C, strain bik1, stronger effect = lower value 1.01 | locus YCL061C, strain MRC1, stronger effect = lower value 1.02 | locus YCL069W, strain vba3, stronger effect = lower value 1.02 | locus YCR088W, strain abp1, stronger effect = lower value 1.03 | locus YDL005C, strain med2, stronger effect = lower value 1.02 | locus YDL035C, strain GPR1, stronger effect = lower value 0.996 | locus YDL040C, strain nat1, stronger effect = lower value 1.01 | locus YDL074C, strain BRE1, stronger effect = lower value 0.995 | locus YDL101C, strain DUN1, stronger effect = lower value 1 | locus YDL185W, strain tfp1, stronger effect = lower value 1.01 | locus YDL192W, strain arf1, stronger effect = lower value 0.987 | locus YDR001C, strain nth1, stronger effect = lower value 1.02 | locus YDR069C, strain doa4, stronger effect = lower value 1.02 | locus YDR101C, strain arx1, stronger effect = lower value 1.01 | locus YDR137W, strain rgp1, stronger effect = lower value 1.06 | locus YDR150W, strain NUM1, stronger effect = lower value 0.998 | locus YDR159W, strain sac3, stronger effect = lower value 1.02 | locus YDR162C, strain NBP2, stronger effect = lower value 0.98 | locus YDR195W, strain ref2 1.04 | locus YDR297W, strain sur2, stronger effect = lower value 1.01 | locus YDR318W, strain mcm21, stronger effect = lower value 0.977 | locus YDR334W, strain swr1, stronger effect = lower value 1.02 | locus YDR335W, strain msn5, stronger effect = lower value 1.03 | locus YDR388W, stronger effect = lower value 0.995 | locus YDR392W, strain spt3, stronger effect = lower value 0.91 | locus YDR502C, strain sam2, stronger effect = lower value 1.01 | locus YEL003W, strain gim4, stronger effect = lower value 1.02 | locus YEL037C, strain rad23, stronger effect = lower value 1.02 | locus YEL061C, strain CIN8 (second series), stronger effect = lower value 1.02 | locus YEL061C, strain CIN8, stronger effect = lower value 1 | locus YER015W, strain faa2, stronger effect = lower value 1.01 | locus YER016W, strain bim1, stronger effect = lower value 1.01 | locus YER110C, stronger effect = lower value 1.02 | locus YER111C, strain swi4, stronger effect = lower value 1.03 | locus YER155C, strain BEM2 (second series), stronger effect = lower value 1.02 | locus YER155C, strain BEM2, stronger effect = lower value 1 | locus YER167W, strain BCK2, stronger effect = lower value 1 | locus YFR010W, strain ubp6, stronger effect = lower value 1.03 | locus YGL078C, strain dbp3, stronger effect = lower value 1.02 | locus YGL086W, strain mad1, stronger effect = lower value 1.01 | locus YGL167C, strain pmr1, stronger effect = lower value 1 | locus YGL173C, strain kem1, stronger effect = lower value 1.01 | locus YGL227W, strain vid30, stronger effect = lower value 1.02 | locus YGL240W, strain doc1, stronger effect = lower value 1.03 | locus YGL248W, strain PDE1, stronger effect = lower value 0.97 | locus YGL253W, strain hxk2, stronger effect = lower value 1.02 | locus YGR078C, strain PAC10, stronger effect = lower value 0.958 | locus YGR135W, strain pre9, stronger effect = lower value 0.968 | locus YGR252W, strain gcn5, stronger effect = lower value 0.915 | locus YHR013C, strain ard1, stronger effect = lower value 1.01 | locus YHR027C, strain rpn1, stronger effect = lower value 1.01 | locus YHR030C, strain SLT2, stronger effect = lower value 1.01 and 0.976 | locus YHR079C, strain IRE1 (second series), stronger effect = lower value 1.02 | locus YHR079C, strain IRE1, stronger effect = lower value 0.992 | locus YHR094C, strain hxt1, stronger effect = lower value 1.01 | locus YHR129C, strain ARP1, stronger effect = lower value 0.992 | locus YHR142W, strain chs7, stronger effect = lower value 1.01 | locus YHR200W, strain rpn10, stronger effect = lower value 1 | locus YIL066C, strain RNR3, stronger effect = lower value 0.982 | locus YIL073C, strain SPO22, stronger effect = lower value 1.03 | locus YIL125W, strain kgd1, stronger effect = lower value 1.02 | locus YIR030C, strain dcg1, stronger effect = lower value 1 | locus YJL092W, strain hpr5, stronger effect = lower value 1.02 | locus YJL095W, strain BCK1 (second series), stronger effect = lower value 1.01 | locus YJL095W, strain BCK1, stronger effect = lower value 0.934 and 1 | locus YJL115W, strain asf1, stronger effect = lower value 1.02 | locus YJL129C, strain trk1, stronger effect = lower value 1.01 | locus YJL134W, strain LCB3, stronger effect = lower value 1.01 | locus YJL154C, strain vps35, stronger effect = lower value 1 | locus YJL164C, strain tpk1, stronger effect = lower value 1.01 | locus YJL166W, strain qcr8, stronger effect = lower value 1 | locus YJL168C, strain set2, stronger effect = lower value 1.02 | locus YJL187C, strain SWE1 (second series), stronger effect = lower value 0.996 | locus YJL187C, strain SWE1, stronger effect = lower value 1.01 | locus YJR043C, strain POL32, stronger effect = lower value 1 | locus YJR066W, strain TOR1, stronger effect = lower value 0.941 | locus YJR075W, strain HOC1, stronger effect = lower value 0.986 | locus YKL009W, strain mrt4, stronger effect = lower value 1.02 | locus YKL068W, stronger effect = lower value 1 | locus YKL085W, strain MDH1 (second series), stronger effect = lower value 0.997 | locus YKL085W, strain MDH1, stronger effect = lower value 0.997 | locus YKL160W, strain elf1, stronger effect = lower value 0.995 | locus YKR001C, strain vps1, stronger effect = lower value 0.994 | locus YKR026C, strain gcn3, stronger effect = lower value 0.997 | locus YKR091W, strain srl3, stronger effect = lower value 1.02 | locus YLL001W, strain dnm1, stronger effect = lower value 1.03 | locus YLL026W, stronger effect = lower value 1.01 | locus YLL041C, strain sdh2, stronger effect = lower value 1.01 | locus YLR027C, strain aat2, stronger effect = lower value 1.01 | locus YLR039C, strain RIC1, stronger effect = lower value 0.976 | locus YLR058C, strain SHM2, stronger effect = lower value 0.984 | locus YLR102C, strain apc9, stronger effect = lower value 1.01 | locus YLR113W, strain HOG1, stronger effect = lower value 0.978 | locus YLR221C, strain rsa3, stronger effect = lower value 1.01 | locus YLR258W, strain gsy2, stronger effect = lower value 1.02 | locus YLR262C, strain YPT6 (second series), stronger effect = lower value 1.08 | locus YLR262C, strain YPT6, stronger effect = lower value 0.984 | locus YLR268W, strain sec22, stronger effect = lower value 1.03 | locus YLR320W, strain mms22, stronger effect = lower value 0.985 | locus YLR330W, strain CHS5, stronger effect = lower value 1.01 | locus YLR342W, strain FKS1 (second series), stronger effect = lower value 0.973 | locus YLR342W, strain FKS1, stronger effect = lower value 1.01 | locus YLR357W, strain rsc2, stronger effect = lower value 1.02 | locus YLR370C, strain arc18, stronger effect = lower value 1.01 | locus YLR371W, strain rom2, stronger effect = lower value 1.02 | locus YLR384C, strain iki3, stronger effect = lower value 1.01 | locus YLR418C, strain cdc73, stronger effect = lower value 0.954 | locus YML016C, strain PPZ1, stronger effect = lower value 0.992 | locus YML032C, strain rad52, stronger effect = lower value 0.987 | locus YML120C, strain ndi1, stronger effect = lower value 1.02 | locus YML124C, strain tub3, stronger effect = lower value 1 | locus YMR058W, strain fet3, stronger effect = lower value 1.03 | locus YMR078C, strain ctf18, stronger effect = lower value 1.01 | locus YMR125W, strain sto1, stronger effect = lower value 1.03 | locus YMR129W, stronger effect = lower value 1.03 | locus YMR205C, strain PFK2, stronger effect = lower value 1.03 | locus YMR223W, strain ubp8, stronger effect = lower value 0.972 | locus YMR231W, strain pep5, stronger effect = lower value 1.02 | locus YMR263W, strain SAP30, stronger effect = lower value 0.996 | locus YMR307W, strain GAS1, stronger effect = lower value 0.981 | locus YNL067W, strain RPL9B, stronger effect = lower value 1 | locus YNL071W, strain lat1, stronger effect = lower value 1.01 | locus YNL153C, strain GIM3, stronger effect = lower value 0.972 | locus YNL183C, strain NPR1, stronger effect = lower value 0.926 | locus YNL209W, strain ssb2, stronger effect = lower value 1.01 | locus YNL233W, strain BNI4, stronger effect = lower value 0.955 | locus YNL248C, strain rpa49, stronger effect = lower value 1.02 | locus YNL250W, strain rad50, stronger effect = lower value 1.03 | locus YNL271C, strain bni1, stronger effect = lower value 1.02 | locus YNL298W, strain CLA4, stronger effect = lower value 0.998 | locus YNL307C, strain MCK1, stronger effect = lower value 1.01 | locus YNL322C, strain KRE1 (second series), stronger effect = lower value 1.02 | locus YNR049C, strain mso1, stronger effect = lower value 1.02 | locus YNR052C, strain pop2, stronger effect = lower value 0.993 | locus YOL006C, strain TOP1, stronger effect = lower value 1.03 | locus YOL012C, strain htz1 0.947 | locus YOL147C, strain pex11, stronger effect = lower value 1.02 | locus YOR001W, strain rrp6, stronger effect = lower value 1.01 | locus YOR061W, strain CKA2, stronger effect = lower value 1.01 | locus YOR069W, strain VPS5, stronger effect = lower value 1.01 | locus YOR070C, strain gyp1, stronger effect = lower value 1.03 | locus YOR080W, strain dia2, stronger effect = lower value 1.01 | locus YOR083W, strain WHI5, stronger effect = lower value 0.997 | locus YOR106W, strain vam3, stronger effect = lower value 0.992 | locus YOR136W, strain idh2, stronger effect = lower value 1.02 | locus YOR144C, strain elg1, stronger effect = lower value 1.01 | locus YOR184W, strain ser1, stronger effect = lower value 0.992 | locus YOR231W, strain MKK1, stronger effect = lower value 1.01 | locus YOR265W, strain rbl2, stronger effect = lower value 1 | locus YOR270C, strain vph1, stronger effect = lower value 1.09 | locus YOR290C, strain snf2, stronger effect = lower value 1 | locus YOR316C, strain cot1, stronger effect = lower value 1.01 | locus YPL051W, strain arl3, stronger effect = lower value 0.993 | locus YPL078C, strain atp4, stronger effect = lower value 1.02 | locus YPL106C, strain sse1, stronger effect = lower value 0.999 | locus YPL240C, strain hsp82, stronger effect = lower value 1 | locus YPL256C, strain CLN2, stronger effect = lower value 0.976 | locus YPR119W, strain clb2, stronger effect = lower value 1.01 | locus YPR141C, strain kar3, stronger effect = lower value 1.02 | locus YPR163C, strain tif3, stronger effect = lower value 1 | locus YPR167C, strain met16, stronger effect = lower value 1.04 | strain wtn01, stronger effect = lower value 1.04
